Experimental data taken from PubChem BioAssay AID2061310 (National Center for Advancing Translational Sciences (NCATS), 2025).
Inconclusive results are not listed. Activity calls are given as the source filed them. The call rests on the fitted dose curve; in most records, active means well fitted curve in the direction sought with a large enough effect; inconclusive means small, poorly fitted or top-dose-only effect, or another doubt; inactive means no such curve, though single readings can be large or run the other way.

What follows are molecules tested against Retinal dehydrogenase 2 (Homo sapiens) (UniProt O94788) (assay: qHTS for Inhibitors of the Aldehyde Dehydrogenase Family (ALDH1A2) Validation screens). Conditions: fluorescence read-out; Potency: ALDH1A2 inhibition qHTS validation; series mostly up to 49.8 µM; activity, negative = inhibition: at the top concentration.

Compound	Potency	activity, negative = inhibition
CC(C)(C)c1ccc(S(=O)(=O)/C=C/C#N)cc1	2.82 µM (active)	
CCOC(=O)CSc1nc2c(sc3ccccc32)c(=O)n1CCCN1CCCC1		0.849% [at 44.5 µM] (inactive)
CCCN(CCC)C(=O)Cn1c(=O)n(-c2ccc(C)cc2)c(=O)c2ccc(C(=O)NCc3ccccc3Cl)cc21		-1.51% (inactive)
Cc1ccc(C(=O)Nc2cccc(C(=O)O)c2)cc1		-31.7% (inactive)
CCOc1ccc(-c2cc(C(=O)N3CCN(c4ccccn4)CC3)c3ccccc3n2)cc1		-9.2% (inactive)
O=C(OC1C[C@@H]2CC3C[C@H](C1)N2CC3=O)c1c[nH]c2ccccc12 (some centres undefined)		17.5% (inactive)
CCOC(=O)CNS(=O)(=O)c1cc(-c2nnc(Nc3cccc(O)c3)c3ccccc23)ccc1C		-1.24% (inactive)
N/C(=N\OC(=O)c1ccccc1)c1ccccn1		15.7% (inactive)
CC(C)N(CCC(=O)c1ccc2ccccc2c1)Cc1ccccc1	5.62 µM (active)	
